Measured values as given in PubChem BioAssay (NCATS).
Results filed as inconclusive are left out. Active and inactive are the calls of the source. Unless noted, calls follow the shape of the dose curve; as a rule, active = well fitted curve in the direction sought with a large enough effect; inconclusive = small, poorly fitted or top-dose-only effect, or another doubt; inactive = no such curve, though single readings can be large; an effect the other way counts as inactive or inconclusive.

Legend:
[1] = Viability counterscreen for antagonist of constitutive androstane receptor (CAR) against the NCATS DSHEA and TCM libraries (AID 1794837);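 also: compound exposure lasted 24 h before viability reading; 0% is about no effect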
Summary of the method: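 Cell viability, CellTiter-Fluor, Ex/Em 405/540 nm, 1 h at 37C. HepG2-CYP2B6-hCAR, 2,500 cells/well; cpds + CITCO 48 uM final (antagonist mode), 24 h, 37C/5% CO2.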

[2] = Viability counterscreen for agonist of constitutive androstane receptor (CAR) against the NCATS DSHEA and TCM libraries (AID 1794838); also: 0% is about no effect
Summary of the method: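 Viability by CellTiter-Fluor fluorescence, 405/540 nm, after 1 h at 37C. HepG2-CYP2B6-hCAR cells were exposed 24 h to test substances in presence of 0.75 uM PK11195 (final).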

[3] = target: Nuclear receptor subfamily 1 group I member 3 (Homo sapiens) (UniProt Q14994); assay: Primary qHTS for agonist of constitutive androstane receptor (CAR) against the NCATS DSHEA and TCM libraries (AID 1794839);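 also: HepG2 cells expressing human CAR with a CYP2B6 reporter plus PK11195 antagonist; 0% is about no effect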
Summary of the method: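 Luminescence from ONE-Glo luciferase was the agonist read-out in HepG2-CYP2B6-hCAR cells exposed 24 h to test substances. Wells also held the CAR antagonist PK11195 at 0.75 µM final. Viability was by CellTiter-Fluor fluorescence.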

[4] = HepG2 viability counterscreen (readout 2: ATP content) against the NCATS DSHEA and TCM libraries (AID 1794840); also: 0% is about no effect
Summary of the method: (§1)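 1,000 HepG2 cells/well, 4 h attach; compounds ~24 h, 37C/5% CO2. Readout 1: GF-AFC 25 uM final, 30 min, fluorescence 380/510 nm. Readout 2: CellTiter-Glo, 30 min RT, luminescence.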

[5] = HepG2 viability counterscreen (readout 1: protease activity) against the NCATS DSHEA and TCM libraries (AID 1794841);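 also: cells exposed to compounds for about 24 h before the protease read; 0% is about no effect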
Summary of the method: as §1

[6] = target: Glutathione peroxidase 1 (Homo sapiens) (UniProt P07203); assay: Primary qHTS Assay for Inhibitors of Recombinant Selenoprotein Glutathione Peroxidase 1 (GPX1) (AID 1845191); also: nearly all actives have a fitted effect of over 65% in size; as to activity, negative = inhibition: % is scaled to controls: 0 for no effect and ±100 for the full control effect
Summary of the method: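 GR-coupled readout: NADPH consumption tracked by fluorescence, ex 340/em 450 nm, at t=0 and after 15 min at RT. Final mix 10 nM GPX1, 1 mM GSH, 0.5 mM CHP, 0.5 mM NADPH, 100 nM GR, 0.01% BSA, following 30 min enzyme–compound preincubation.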

[7] = target: Phospholipid hydroperoxide glutathione peroxidase GPX4 (Homo sapiens) (UniProt P36969); assay: Primary qHTS Assay for Inhibitors of Recombinant Selenoprotein Glutathione Peroxidase 4 (GPX4) (AID 1845192); also: nearly all actives have a fitted effect of over 65% in size; as to activity change, negative = inhibition: series mostly up to about 50 µM; % is scaled to controls: 0 for no effect and ±100 for the full control effect
Summary of the method: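 Steps: GPX4 plus compound, 30 min RT; add GR/GSH/NADPH master mix; start with cumene hydroperoxide; read 340/450 nm fluorescence at 0 and 15 min. Finals were 200 nM GPX4, 1 mM GSH, 0.5 mM CHP, 0.5 mM NADPH, 100 nM GR.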

[8] = target: Luciferin 4-monooxygenase (Photinus pyralis) (UniProt P08659); assay: Primary firefly luciferase (FLuc) qHTS assay for identification of artifact compounds. (AID 1845220); also: nearly all actives have a fitted effect of over 60% in size;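 as to activity change, negative = inhibition: series mostly up to about 54 µM; plate controls were DMSO vehicle for no effect and no enzyme for full effect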
Summary of the method: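 Enzymatic FLuc inhibition assay: compounds pre-exposed to luciferin/ATP (10 uM each) for 15 min, then purified P. pyralis enzyme at 10 nM added. Read-out: luminescence at 5 min.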

[9] = Primary fluorescence-based thiol-reactive (MSTI) qHTS assay for identification of artifact compounds. (AID 1845221); also: nearly all actives have a fitted effect of over 65% in size; also: potency is read from the fitted curve at half-maximal effect;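 as to activity change, negative = thiol reactive: series mostly up to about 54 µM; thiol-reactive compounds lower the probe fluorescence signal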
Summary of the method: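 One-hour, room-temperature, dark incubation of compound with 4 uM MSTI in PBS (pH 7.4, 2% DMSO) precedes a fluorescence read at 525 nm excitation, 598 nm emission; Hill-equation fitting yields concentration-response values.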

[10] = test system: Nanoluciferase (engineered Oplophorus gracilirostris luciferase); assay: Primary Nanoluciferase (NLuc) qHTS assay for identification of artifact compounds. (AID 1845222);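 also: NLuc secreted into diluted conditioned medium of S16 cells; series mostly up to about 54 µM; 0% = DMSO and -100% = no enzyme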
Summary of the method: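 S16 cell supernatant NLuc, 1:55; cpds qHTS; 15 min RT dark; Nano-Glo substrate 1:100, 5 min; luminescence; Hill fit of % inhibition.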

[11] = Primary redox qHTS assay for identification of artifact compounds. (AID 1845223);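 also: 0% = DMSO and 100% = reference compound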
Summary of the method: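 Redox-cycling detection via DTT (250 uM final) oxidation coupled to Amplex Red (25 uM)/HRP (250 mU/mL) in HBSS. 15 min preincubation plus 30 min after DTT, room temperature. Ex/Em 525/598 nm; 4-parameter Hill fit against DMSO and 10 uM DA3003.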

[12] = target: Cytochrome P450 3A4 (Homo sapiens) (UniProt P08684); assay: qHTS for inhibitors of CYP3A4 against the NCATS DSHEA and TCM libraries (AID 1919971); also: potency is read from the fitted curve at half-maximal effect
Summary of the method: (§2)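 Substances were tested against enzyme with a pro-luciferin substrate; minus-enzyme wells served as background. After NADPH-initiated oxidation (30-45 min, RT), light was generated with P450-Glo reagent.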

[13] = target: Cytochrome P450 2D6 (Homo sapiens) (UniProt P10635); assay: qHTS for inhibitors of CYP2D6 against the NCATS DSHEA and TCM libraries (AID 1919972); also: % is scaled to controls: 0 for no effect and ±100 for the full control effect
Summary of the method: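 qHTS, concentration–response format with most substances from 19.5 nM. CYP2D6 + pro-luciferin substrate, 15 min with compound, then 1x NADPH regen, 30–45 min RT dark. Glo detection 30 min, luminescence. Quinidine control.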

[14] = target: Cytochrome P450 2C9 (Homo sapiens) (UniProt P11712); assay: qHTS for inhibitors of CYP2C9 against the NCATS DSHEA and TCM libraries (AID 1919973); also: potency is read from the fitted curve at half-maximal effect
Summary of the method: as §2

[15] = target: Cytochrome P450 2C19 (Homo sapiens) (UniProt P33261); assay: qHTS for inhibitors of CYP2C19 against the NCATS DSHEA and TCM libraries (AID 1919974);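 also: luminescence from luciferin released by CYP2C19 oxidation of a pro-luciferin substrate; potency is read from the fitted curve at half-maximal effect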
Summary of the method: as §2

[16] = KB-3-1 P-gp reporter qHTS against the NCATS DSHEA and TCM libraries (AID 1919975); also: 0% is about no effect
Summary of the method: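 CellTiter-Glo luminescence viability readout; KB-3-1 parental cells, 500/well, attached ~4 h, then compound for ~72 h, 37C, 5% CO2. Bortezomib intraplate control.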

[17] = target: Cytochrome P450 1A2 (Homo sapiens) (UniProt P05177); assay: qHTS for inhibitors of CYPIA2 against the NCATS DSHEA and TCM libraries (AID 1919976); also: potency is read from the fitted curve at half-maximal effect
Summary of the method: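 Luminescence read-out: pro-luciferin converted to D-luciferin by CYP1A2, detected with P450-Glo reagent after 30 min RT. Enzyme plus substrate got compounds for 15 min RT; NADPH regeneration solution (final 1x) started a 30-45 min reaction, light-protected.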

[18] = qHTS Counterscreen for compound interference against the NCATS DSHEA and TCM libraries (AID 1919978); details: firefly luciferase detection reagent interference, luminescence;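 also: compounds preincubated with 1 µM D-luciferin or buffer before detection reagent; % of control where 0% means no effect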
Summary of the method: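 Luminescence counterscreen for detection-kit interference: compounds at 19.5 nM–39.8 uM final, 15 min RT with 1 uM D-luciferin or buffer only; detection reagent added, 30 min RT, then read.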

[19] = NCATS anti-infectives library activity on HEK293 viability as a counter-qHTS vs the C. elegans viability qHTS (AID 1745854); also: % is scaled to controls: 0 for no effect and ±100 for the full control effect
Summary of the method: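 CellTiter-Glo luminescence, read on a CCD imager, scored viability of HEK293 cells after 24 hr compound exposure at 37C. Library tested in several concentrations, 1:5 steps, up to 41.7 uM; digitonin served as control.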

[20] = NCATS anti-infectives library activity on the primary C. elegans qHTS viability assay (AID 1745855; calls by dose curve; also: potency is read from the fitted curve at half-maximal effect); details: C. elegans worm area imaging, day 7
Summary of the method: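 Titration-based screen in worms: eggs hatched overnight in M9, L1 larvae fed TOP10 capsules in S medium with compound, incubated 21 °C for 7 days; fluorescent objects gated by size and intensity at days 0, 3 and 7.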

Sequence of Phospholipid hydroperoxide glutathione peroxidase GPX4 (Homo sapiens) (P36969 whole entry, looked up): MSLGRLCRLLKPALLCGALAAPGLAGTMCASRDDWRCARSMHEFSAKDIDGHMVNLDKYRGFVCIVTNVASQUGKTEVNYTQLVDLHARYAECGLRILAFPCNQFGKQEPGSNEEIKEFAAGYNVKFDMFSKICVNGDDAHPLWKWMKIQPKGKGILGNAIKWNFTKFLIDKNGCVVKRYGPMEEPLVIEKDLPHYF
Sequence of Glutathione peroxidase 1 (Homo sapiens) (P07203 whole entry, looked up): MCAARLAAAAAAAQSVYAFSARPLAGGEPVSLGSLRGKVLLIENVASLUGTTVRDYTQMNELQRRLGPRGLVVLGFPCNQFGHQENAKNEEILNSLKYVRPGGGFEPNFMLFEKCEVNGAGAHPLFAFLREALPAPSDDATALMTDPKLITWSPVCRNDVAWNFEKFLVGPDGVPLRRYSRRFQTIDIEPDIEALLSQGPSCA
Sequence of Cytochrome P450 1A2 (Homo sapiens) (P05177 whole entry, looked up): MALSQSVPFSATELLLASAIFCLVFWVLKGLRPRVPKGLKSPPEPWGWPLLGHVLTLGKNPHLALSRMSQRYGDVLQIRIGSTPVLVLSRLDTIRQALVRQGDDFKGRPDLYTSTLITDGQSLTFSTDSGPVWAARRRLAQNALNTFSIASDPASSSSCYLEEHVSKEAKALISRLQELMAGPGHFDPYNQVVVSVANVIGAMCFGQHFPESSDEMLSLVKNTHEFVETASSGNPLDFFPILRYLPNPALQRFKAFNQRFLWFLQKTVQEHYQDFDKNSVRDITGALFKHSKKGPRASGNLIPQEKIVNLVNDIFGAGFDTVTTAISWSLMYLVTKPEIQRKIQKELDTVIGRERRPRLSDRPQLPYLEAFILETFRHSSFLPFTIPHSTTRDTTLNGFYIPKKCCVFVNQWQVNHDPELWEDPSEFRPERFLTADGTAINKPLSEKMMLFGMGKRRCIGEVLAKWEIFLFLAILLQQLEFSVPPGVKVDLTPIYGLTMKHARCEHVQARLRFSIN
Sequence of Cytochrome P450 2C9 (Homo sapiens) (P11712 whole entry, looked up): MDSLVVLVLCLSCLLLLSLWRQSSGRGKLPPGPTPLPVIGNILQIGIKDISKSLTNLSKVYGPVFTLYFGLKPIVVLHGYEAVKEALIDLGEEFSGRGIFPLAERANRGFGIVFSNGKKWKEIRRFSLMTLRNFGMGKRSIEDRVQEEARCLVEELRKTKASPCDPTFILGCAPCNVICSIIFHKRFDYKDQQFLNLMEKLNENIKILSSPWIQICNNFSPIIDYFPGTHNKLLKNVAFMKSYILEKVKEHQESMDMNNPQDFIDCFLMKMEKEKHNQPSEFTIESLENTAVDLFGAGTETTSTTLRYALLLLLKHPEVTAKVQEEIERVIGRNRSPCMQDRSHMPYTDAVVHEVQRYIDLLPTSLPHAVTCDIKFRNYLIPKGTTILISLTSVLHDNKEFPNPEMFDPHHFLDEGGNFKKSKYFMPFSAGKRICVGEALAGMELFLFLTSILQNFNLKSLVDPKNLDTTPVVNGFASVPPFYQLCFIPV
Sequence of Cytochrome P450 2C19 (Homo sapiens) (P33261 whole entry, looked up): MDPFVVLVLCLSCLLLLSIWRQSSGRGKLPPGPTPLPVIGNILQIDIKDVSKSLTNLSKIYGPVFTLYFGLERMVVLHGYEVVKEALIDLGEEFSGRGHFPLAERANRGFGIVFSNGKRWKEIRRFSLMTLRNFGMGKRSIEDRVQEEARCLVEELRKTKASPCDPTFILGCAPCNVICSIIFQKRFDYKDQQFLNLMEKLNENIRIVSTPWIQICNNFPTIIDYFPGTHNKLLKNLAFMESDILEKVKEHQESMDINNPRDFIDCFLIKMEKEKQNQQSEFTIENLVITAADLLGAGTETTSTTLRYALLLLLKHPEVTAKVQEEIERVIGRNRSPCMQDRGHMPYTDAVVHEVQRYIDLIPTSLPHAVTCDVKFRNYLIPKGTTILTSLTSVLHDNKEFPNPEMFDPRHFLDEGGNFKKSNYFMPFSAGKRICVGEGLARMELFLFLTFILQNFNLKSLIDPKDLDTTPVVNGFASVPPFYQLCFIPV
Sequence of Cytochrome P450 2D6 (Homo sapiens) (P10635 whole entry, looked up): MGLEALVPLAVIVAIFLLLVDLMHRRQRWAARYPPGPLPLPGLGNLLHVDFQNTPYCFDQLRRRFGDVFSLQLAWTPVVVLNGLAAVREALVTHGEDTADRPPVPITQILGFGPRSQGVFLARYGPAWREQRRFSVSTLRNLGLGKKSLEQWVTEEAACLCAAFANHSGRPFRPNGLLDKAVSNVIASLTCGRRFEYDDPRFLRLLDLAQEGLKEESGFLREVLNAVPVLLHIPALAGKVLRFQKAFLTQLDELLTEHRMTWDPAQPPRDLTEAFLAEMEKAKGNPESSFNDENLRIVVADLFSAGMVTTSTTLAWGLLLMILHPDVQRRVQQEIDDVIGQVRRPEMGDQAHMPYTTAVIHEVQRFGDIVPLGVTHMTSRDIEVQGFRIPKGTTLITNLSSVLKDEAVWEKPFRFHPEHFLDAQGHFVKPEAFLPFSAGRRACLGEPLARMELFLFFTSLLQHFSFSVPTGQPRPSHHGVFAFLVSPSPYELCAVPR
Sequence of Cytochrome P450 3A4 (Homo sapiens) (P08684 whole entry, looked up): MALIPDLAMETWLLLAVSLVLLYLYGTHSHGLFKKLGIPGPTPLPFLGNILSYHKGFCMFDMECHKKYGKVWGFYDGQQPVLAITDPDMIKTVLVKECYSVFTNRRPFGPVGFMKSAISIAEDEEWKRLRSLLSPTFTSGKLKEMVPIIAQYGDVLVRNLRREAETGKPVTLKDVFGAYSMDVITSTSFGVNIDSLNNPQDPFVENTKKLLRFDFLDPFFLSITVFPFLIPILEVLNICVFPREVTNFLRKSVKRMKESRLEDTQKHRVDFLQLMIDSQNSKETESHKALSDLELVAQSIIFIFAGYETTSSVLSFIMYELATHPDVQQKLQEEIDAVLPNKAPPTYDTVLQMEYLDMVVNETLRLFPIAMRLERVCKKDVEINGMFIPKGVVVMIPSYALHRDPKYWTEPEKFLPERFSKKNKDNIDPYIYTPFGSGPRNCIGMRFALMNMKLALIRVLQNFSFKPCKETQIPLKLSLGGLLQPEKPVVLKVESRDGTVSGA
Sequence of Nuclear receptor subfamily 1 group I member 3 (Homo sapiens) (Q14994 whole entry, looked up): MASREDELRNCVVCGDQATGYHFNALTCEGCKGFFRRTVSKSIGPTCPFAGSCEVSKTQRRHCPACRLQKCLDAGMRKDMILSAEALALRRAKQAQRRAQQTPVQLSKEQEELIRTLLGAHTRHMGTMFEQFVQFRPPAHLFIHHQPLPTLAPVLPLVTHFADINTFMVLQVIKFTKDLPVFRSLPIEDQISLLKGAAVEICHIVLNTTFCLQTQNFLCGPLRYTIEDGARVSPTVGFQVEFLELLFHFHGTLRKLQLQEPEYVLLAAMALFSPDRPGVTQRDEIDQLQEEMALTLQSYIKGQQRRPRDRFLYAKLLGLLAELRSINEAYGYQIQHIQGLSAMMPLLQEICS

CC(=O)O[C@@H]1C[C@@H](C)[C@](O)(CCC2=CC(=O)OC2)[C@@]2(C)CCCC(C)(C)C12 (stereo partly specified)
inactive: outcome [1] | outcome [2] | outcome [3] | outcome [4] | outcome [5] | Potency [6] | Potency [7] | Potency [8] | Potency [9] | Potency [10] | Potency [11] | outcome [13] | outcome [16] | max response [18] -1.72%
active: Potency [12] 4.47 µM | Potency [14] 8.91 µM | Potency [15] 2.82 µM | Potency [17] 3.98 µM

C/C(=C\CCC(C)CCO)C(=O)OC[C@H]1O[C@@H](O[C@@H]2OC=C(C(=O)O)[C@H]3CC[C@](C)(O)[C@@H]23)C(O)[C@@H](O)C1O (stereo partly specified)
active: Potency [9] 2.32 µM
inactive: Potency [6] | Potency [7] | Potency [8] | Potency [10]

Cc1noc2c1-c1ccccc1C(c1ccc(Cl)cc1)=N[C@H]2CC(N)=O
inactive: outcome [19] | Potency [6] | Potency [7] | Potency [8] | Potency [9] | Potency [10] | Potency [11]
active: Potency [20] 5.15 µM

COc1cnc(-n2cnc(C)n2)c2[nH]cc(C(=O)C(=O)N3CCN(C(=O)c4ccccc4)CC3)c12
inactive: outcome [19] | Potency [6] | Potency [7] | Potency [8] | Potency [9] | Potency [10] | Potency [11]

COC(=O)C1=CO[C@@H](O[C@@H]2O[C@H](CO)[C@@H](O)[C@H](O)[C@H]2O)[C@@H]2C(CO)=CC[C@H]12
inactive: outcome [19] | Potency [6] | Potency [7] | Potency [8] | Potency [9] | Potency [10] | Potency [11]

C=CC(C)(O)CC/C=C(\C)COC1O[C@H](CO)[C@@H](O)[C@H](O)[C@H]1O (stereo partly specified)
active: Potency [9] 2.93 µM
inactive: Potency [6] | Potency [7] | Potency [8] | Potency [10]

NC(Cc1c[nH]c2ccc(O)cc12)C(=O)O (stereo unspecified)
inactive: Potency [6] | Potency [7] | Potency [8] | Potency [10]
active: Potency [9] 16.8 µM

Fc1ccccc1-c1nc2ccn(Cc3ccc(-c4ccc(C(F)(F)F)cc4C(F)(F)F)nn3)cc-2n1
inactive: outcome [19] | Potency [6] | Potency [7] | Potency [8] | Potency [9] | Potency [10] | Potency [11]

CCCC(C(=O)O)c1c(C)nc2ccc(Cl)cc2c1-c1ccccc1 (stereo unspecified)
inactive: outcome [19] | Potency [6] | Potency [7] | Potency [8] | Potency [9] | Potency [10] | Potency [11]

CC(C)C1CCC(CO)=CC1/C=C(\CO)C(=O)OCC1(O)CCC(C(C)C)C2C=C(C(=O)O)COC(=O)C21 (stereo unspecified)
inactive: Potency [6] | Potency [7] | Potency [8] | Potency [9] | Potency [10]

C[C@@H]1O[C@@H](O[C@H]2[C@H](OC(=O)[C@]34CCC(C)(C)C[C@H]3C3=CCC5[C@@]6(C)C[C@@H](O)[C@@H](O[C@@H]7O[C@H](CO)[C@@H](O)[C@H](O)[C@H]7O)[C@@](C)(CO)C6[C@H](O)C[C@@]5(C)[C@]3(C)CC4)OC[C@H](O)[C@@H]2O)[C@H](O)[C@H](O[C@@H]2OC[C@](O)(CO)[C@H]2O)[C@H]1O[C@@H]1OC[C@@H](O)[C@H](O[C@H]2O[C@H](C)[C@@H](O)[C@H](O)[C@@H]2O)[C@H]1O (stereo partly specified)
inactive: Potency [6] | Potency [7] | activity change, negative = inhibition [8] 1.3% [at 11.6 µM] | activity change, negative = thiol reactive [9] 412% [at 11.5 µM] | activity, negative = inhibition [10] 0% [at 11.6 µM]

CCC(C)/C=C(C)/C=C/C1=CC2=C(Cl)C(=O)C(C)(OC(C)=O)C(=O)C2=CN1C(CCC(=O)O)C(=O)O (stereo unspecified)
inactive: Potency [6] | Potency [7] | Potency [8]
active: Potency [9] 0.367 µM

NCCCCN(Cc1nc2ccccc2[nH]1)[C@H]1CCCc2cccnc21
inactive: outcome [19] | Potency [6] | Potency [7] | Potency [8] | Potency [9] | Potency [10] | Potency [11]

FC(F)(F)c1nnc2c(Sc3ccccc3)nc3ccc(Cl)cc3n12
inactive: Potency [6] | Potency [7] | Potency [8] | Potency [9] | Potency [10]

CNc1nc(C)nc(N[C@H]2CCC[C@@H](C(=O)NCc3ccc(C#N)cc3C(F)(F)F)C2)n1
inactive: Potency [6] | Potency [7] | Potency [8] | Potency [9] | Potency [10]

CC1CC(=O)C2=C(O1)OC1(C)CCC3C(C)(C)C4OC4C(=O)C3(C)C1C2 (stereo unspecified)
active: Potency [9] 16.5 µM
inactive: Potency [6] | Potency [7] | Potency [8] | Potency [10]

O=C(O)c1cc(C(F)(F)F)ccc1N1CC[C@H](OCc2ccccn2)C1
inactive: outcome [19] | Potency [6] | Potency [7] | Potency [8] | Potency [10] | Potency [11]

COc1cccc(OC)c1-c1nc(C(=O)N[C@@H](CC(C)C)C(=O)O)cn1-c1ccnc2cc(Cl)ccc12
inactive: Potency [6] | Potency [7] | Potency [8] | Potency [9] | Potency [10]
